L3MBTL1 inh: qHTS Assay for the Inhibitors of L3MBTL1; Lethal(3)malignant brain tumor-like protein 1 (Homo sapiens), Q9Y468; AlphaScreen L3MBTL1–H3K9me1 peptide binding; Potency, µM (top dose mostly 57.1 µM), inactives show at the highest dose activity, negative = inhibition, hits mostly inhibitors; 230,000 tested, 0.66% active; AID 485360, 2010; also: % is scaled to controls: 0 for no effect and ±100 for the full control effect; nearly all actives have a fitted effect of over 60% in size
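Read-out is AlphaScreen signal from streptavidin donor and nickel chelate acceptor beads (10 ug/mL final each) bridging L3MBTL1 (50 nM) and biotinylated K9-monomethylated H3(1-15) peptide (75 nM), after 30 min compound exposure at room temperature.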
G9a block: qHTS Assay for Inhibitors of Histone Lysine Methyltransferase G9a | Histone-lysine N-methyltransferase EHMT2 (Homo sapiens), Q96KQ7 | G9a H3K9 monomethylation, AlphaScreen, 2 h | Potency, µM (highest dose often 102 µM), without a hit: top-dose activity, negative = inhibition, usual class: inhibitors | 350,000 tested, 8.8% active; also: % is scaled to controls: 0 for no effect and ±100 for the full control effect; nearly all actives have a fitted effect of over 75% in size
Target sequence (Q96KQ7 913-1193 limits assumed): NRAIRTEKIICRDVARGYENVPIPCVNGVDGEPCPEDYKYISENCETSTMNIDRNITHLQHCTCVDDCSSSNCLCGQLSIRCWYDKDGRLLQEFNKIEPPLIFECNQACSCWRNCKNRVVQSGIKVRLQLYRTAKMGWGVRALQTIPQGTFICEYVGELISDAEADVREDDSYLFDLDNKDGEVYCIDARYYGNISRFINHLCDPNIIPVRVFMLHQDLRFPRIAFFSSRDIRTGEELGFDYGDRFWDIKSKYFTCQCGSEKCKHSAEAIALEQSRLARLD
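Methyltransferase reactions run at room temperature for 2 h (20 nM enzyme, 500 nM biotin-H3K9 peptide, 20 uM SAM) after a 15 min compound preincubation; product detected by AlphaScreen beads and anti-H3K9me1 antibody.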
BAZ2B inh: qHTS Assay for Inhibitors of BAZ2B. Bromodomain adjacent to zinc finger domain protein 2B (Homo sapiens), Q9UIF8. AlphaScreen BAZ2B-H3K14Ac peptide displacement. Potency, µM (top dose mostly 114 µM), without a hit: at the highest dose activity change, negative = inhibition, most hits filed as inhibitors. 360,000 tested, 4.4% active. AID 504333, 2011; also: % is scaled to controls: 0 for no effect and ±100 for the full control effect; nearly all actives have a fitted effect of over 60% in size
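Inhibition is scored as reduced AlphaScreen emission. The BAZ2B/b-H3(5-23)K14Ac complex (50 nM each) in PBS pH 7.4, 0.01% Tween-20 meets compound (up to 110 uM) for 30 min at RT before bead addition.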
HP1b binding inh: HTS for Inhibitors of HP1-beta Chromodomain Interactions with Methylated Histone Tails; 390,000 tested, 0.56% active; Chromobox protein homolog 1 (Homo sapiens), P83916; Potency, µM (doses to about 114 µM), for the others: at the highest dose activity change, negative = inhibition, actives largely listed as inhibitors; AlphaScreen HP1-beta / biotin-H3K9me3 peptide binding; also: nearly all actives have a fitted effect of over 70% in size
Target sequence (P83916 whole entry, looked up): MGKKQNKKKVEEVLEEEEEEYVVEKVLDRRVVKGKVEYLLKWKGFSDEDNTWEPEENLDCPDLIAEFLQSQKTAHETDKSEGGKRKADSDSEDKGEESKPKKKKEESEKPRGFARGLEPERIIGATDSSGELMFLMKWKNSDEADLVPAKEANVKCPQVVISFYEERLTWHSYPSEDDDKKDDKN
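AlphaScreen: HP1-beta (50 nM) preformed 30 min with biotin-H3(1-18)K9me3 peptide (50 nM) in PBS pH 7.4, 0.01% Tween-20. Compound added for 30 min at RT, then streptavidin donor/nickel chelate acceptor beads (10 ug/mL) for 30 min.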
GLS inh: qHTS for Inhibitors of Glutaminase (GLS). 410,000 tested, 0.21% active. Potency, µM (doses to about 45.5 µM), for the others: at the top dose activity change, negative = inhibition, usual class: inhibitors. AID 624170, 2012. GLS enzymatic activity, qHTS titration; also: % is scaled to controls: 0 for no effect and ±100 for the full control effect
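hKGA in 45 mM KH2PO4 pH 8.2, 0.02% Tween-20 with pin-transferred compounds; 1 mM L-glutamine (stock) plus glutamate oxidase/HRP/Amplex Red coupling added. Fluorescence read initially and after 30 min at RT.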
JMJD2A Tudor: qHTS Assay for Inhibitors of JMJD2A-Tudor Domain; AlphaScreen JMJD2A-Tudor / H3K4me3 peptide binding; 390,000 tested, 4.4% active; Lysine-specific demethylase 4A (Homo sapiens), O75164; Potency, µM (top dose mostly 114 µM), for inactives: top-dose activity change, negative = inhibition, most hits filed as inhibitors; also: % is scaled to controls: 0 for no effect and ±100 for the full control effect; nearly all actives have a fitted effect of over 50% in size
* hit, by the source's call; ? = inconclusive; . = no result shown; [ ] = remark or other dose. Rows were chosen to be rich in hits. Some 10% of all compounds tested hit in one or more screens of this group. Calls follow the shape of the dose curve; as a rule, active = well fitted curve in the direction sought with a large enough effect; inconclusive = small, poorly fitted or top-dose-only effect, or another doubt; inactive = no such curve, though single readings can be large; an effect the other way counts as inactive or inconclusive. Potency is read from the fitted curve at half-maximal effect.

SMILES	L3MBTL1 inh	G9a block	BAZ2B inh	HP1b binding inh	GLS inh	JMJD2A Tudor
CCC1CN(C(=O)N2CCC(C(=O)NCc3ccco3)CC2)c2cc(C)ccc2O1 (stereo unspecified)	.	19.6%	-24.4%	17.3%	1.4%	-27.5%
COCCn1c(-c2ccc(OC)cc2)c(-c2ccc(OC)cc2)oc1=O	.	-20.6%[2.33 µM]	35.5µM*	-12.1%	2.4%	-14.4%
Cc1nc2ccc(NC3=NCCCCC3)cc2s1	1.4%	5.62µM*	?	?	3.0%	3.55µM*
CCc1c2c(nc3ccc(OC)cc13)-c1nc3ccccc3c(=O)n1C2	.	.	.	-4.4%	.	-12.4%
Fc1ccc(-n2ncc3c(NCCCn4ccnc4)ncnc32)cc1	.	-1.1%[59 µM]	-21.6%	8.7%	4.0%	-21.7%
CCCCN(C)C(=O)Cn1cnc2sc(C)c(S(=O)(=O)N3CCC(C)CC3)c2c1=O	.	1.3%[59 µM]	3.5%	35.0%	-1.7%	-14.0%
Cc1cccc(CSC(=N)N)c1	3.7%	18.9%	0.8%	15.6%	4.7%	-9.6%
COc1ccc(N2CCN(CCCNS(=O)(=O)c3c(C)noc3/C=C/N(C)C)CC2)cc1	?	?	35.5µM*	.	.	.
CC(C)C[C@H](NC(=O)N1CC(=O)Nc2ccccc21)C(=O)N[C@@H](C(=O)O)c1ccccc1	.	6.3%	-7.9%	59.1%	0.7%	-13.7%
COc1ccc(CC(=O)Nc2sc3c(c2C(=O)Nc2ccc(C)cc2)CCCCC3)cc1	.	10µM*	56.2µM*	4.6%	-13.9%	56.2µM*
CC(=O)C1=C(O)C(=O)N(c2ccc(Br)cc2)C1c1ccccc1[N+](=O)[O-] (stereo unspecified)	5.4%	39.8µM*	-3.8%	-11.8%	7.6%	-30.2%
CCCCC(CC)CN=C(N)NC(N)=NCCCCCCN=C(N)NC(N)=NCC(CC)CCCC (stereo unspecified)	8.1%	-25.6%[59 µM]	3.4%	32.6%	15.8µM*	79.4µM*
CCN1CCN(c2ccc(S(=O)(=O)N3CCCCC3)cc2NC(=O)c2ccc(OC(F)F)cc2)CC1	-4.9%	14.1µM*	-2.9%	-3.5%	-1.2%	-18.2%
COC(=O)c1ccc(NC(=O)NC(C)c2c(-n3cccc3)sc(C)c2C)cc1 (stereo unspecified)	.	4.6%[59 µM]	?	1.0%	4.5%	-29.5%
COc1ccc(Cl)cc1NC(=O)c1cc2nc(-c3ccc4c(c3)OCO4)cc(C(F)(F)F)n2n1	.	-6.4%[59 µM]	-12.5%	16.7%	3.4%	-5.6%
CC(C)CCSc1nc2c(c(=O)[nH]c(=O)n2C)n1CCCc1ccccc1	-95.4%	39.8µM*	7.0%	34.0%	-1.5%	-0.7%
COc1ccc(-n2c(Cc3cc(=O)[nH]c(=O)[nH]3)nnc2SCc2ccccc2)cc1	8.4%	?	11.2%	59.8%	-2.0%	-11.0%
O=C(Nc1cccc(C(=O)OCc2cc(=O)n3c4c(sc3n2)CCCC4)c1)c1cccc(F)c1	.	1.5%[12.7 µM]	-9.8%	28.2%	-11.5%	6.0%
COc1cc(C2C(=O)N(C3CCCCCC3)CC(=O)N2CCC2=CCCCC2)ccc1OC(C)C (stereo unspecified)	.	-25.2%[59 µM]	-3.6%	27.5%	-1.9%	-12.5%
Clc1ccc2c(N3CCCC3)ccnc2c1	2.3%	-30.7%[59 µM]	-3.6%	37.8%	2.1%	9.2%[57.1 µM]
COc1ccc(-c2[nH]c(-c3ccc(OC)c(OC)c3)nc2SCC(=O)Nc2ccccc2)cc1	.	-17.6%[59 µM]	2.3%	-13.7%	-10.8%	?
Cc1cc(C)c(OCC(O)CN2CCN(C(=O)c3ccccc3)CC2)c(C)c1 (stereo unspecified)	.	20µM*	?	?	5.7%	22.4µM*
COc1cc(C2Nc3ccc4ncccc4c3C3=C2C(=O)CCC3)ccc1O (stereo unspecified)	4.2%	50.1µM*	-13.2%	-1.4%	24.7%	?
COc1ccc(OC)c(-n2c(-c3cnccn3)n[nH]c2=S)c1	.	10µM*	?	26.4%	.	-14.7%
CCCC(c1nnnn1CCc1ccccc1)N1CCN(C(=O)c2ccco2)CC1 (stereo unspecified)	2.3%	?	-33.9%	44.1%	-8.6%	-15.7%
SMILES	L3MBTL1 inh	G9a block	BAZ2B inh	HP1b binding inh	GLS inh	JMJD2A Tudor
O=C(O)/C=C/C(=O)NCc1ccccn1	.	44.7µM*	?	36.7%	6.1%	5.9%
COc1ccc(C(=O)NC(=S)NCCO)cc1Br	2.0%	44.7µM*	-2.8%	5.8%	23.4%	-27.4%
Cc1ccccc1Cn1cnc2nc3c(cc2c1=O)CC(C)CC3 (stereo unspecified)	.	4.2%[59 µM]	15.3%	52.4%[57 µM]	-8.0%	-3.2%
Cc1c(OCc2nn[nH]n2)ccc2c(-c3ccccc3)cc(=O)oc12	9.6%	50.1µM*	5.9%	31.1%	52.0%	-3.7%
Cc1ccc2[nH]c3c(=S)nc[nH]c3c2c1	7.1%	1.78µM*	-1.7%	15.7%	1.4%	?
COc1ccc(NC(=O)C2COc3ccccc3C2)cc1Cl (stereo unspecified)	.	-5.6%[59 µM]	-0.3%	20.6%[57 µM]	-4.9%	-10.5%
CC(C)CC(=O)Nc1sc2c(c1C(=O)O)CCCCC2	-16.6%	70.8µM*	?	19.4%	26.4%	-19.0%
C/C(=C\C(=O)c1ccccc1)Nc1ccc(N2CCOCC2)cc1	.	79.4µM*	-1.0%	22.8%	14.0%	-27.0%
O=C(NC1CCCCC1)c1cc(-c2ccccn2)nc2ccccc12	5.3%	50.1µM*	-14.3%	14.8%	1.0%	-16.9%
O=c1oc2ccccc2c(N2CCC(c3ccccc3)CC2)c1[N+](=O)[O-]	.	?	-2.0%	0.1%	8.1%	-27.9%
CCN1CCN(c2ncnc3c2c(-c2ccccc2)cn3-c2ccc(F)cc2)CC1	.	?	?	27.5%	0.0%	39.8µM*
COCCNC(=O)C(C)OC(=O)C1=Cc2ccccc2OC1 (stereo unspecified)	8.7%	.	-0.1%	23.0%	0.9%	-9.4%
Cc1ccccc1OCC(=O)Nc1ccccc1N1CCCCC1	29.8%	?	.	140.0%	5.2%	70.9%
CCN(CC)C(=O)c1csc(Nc2ccc(C)cc2)n1	-4.5%	12.6µM*	?	-2.2%	5.6%	-33.1%
O=C(CN1C(=O)S/C(=C\c2ccc(O)c([N+](=O)[O-])c2)C1=O)Nc1ccc(N2CCOCC2)cc1	.	-3.5%[0.501 µM]	44.7µM*	?	?	56.2µM*
